We go through 26 molecules from PubChem BioAssay (NCATS).

Results filed as inconclusive are left out. A call without a number means that no potency is given here. The source made the active and inactive calls. Calls come from the whole dose curve.

Sequence of Atrial natriuretic peptide receptor 1 (Homo sapiens) (P16066 whole entry, looked up): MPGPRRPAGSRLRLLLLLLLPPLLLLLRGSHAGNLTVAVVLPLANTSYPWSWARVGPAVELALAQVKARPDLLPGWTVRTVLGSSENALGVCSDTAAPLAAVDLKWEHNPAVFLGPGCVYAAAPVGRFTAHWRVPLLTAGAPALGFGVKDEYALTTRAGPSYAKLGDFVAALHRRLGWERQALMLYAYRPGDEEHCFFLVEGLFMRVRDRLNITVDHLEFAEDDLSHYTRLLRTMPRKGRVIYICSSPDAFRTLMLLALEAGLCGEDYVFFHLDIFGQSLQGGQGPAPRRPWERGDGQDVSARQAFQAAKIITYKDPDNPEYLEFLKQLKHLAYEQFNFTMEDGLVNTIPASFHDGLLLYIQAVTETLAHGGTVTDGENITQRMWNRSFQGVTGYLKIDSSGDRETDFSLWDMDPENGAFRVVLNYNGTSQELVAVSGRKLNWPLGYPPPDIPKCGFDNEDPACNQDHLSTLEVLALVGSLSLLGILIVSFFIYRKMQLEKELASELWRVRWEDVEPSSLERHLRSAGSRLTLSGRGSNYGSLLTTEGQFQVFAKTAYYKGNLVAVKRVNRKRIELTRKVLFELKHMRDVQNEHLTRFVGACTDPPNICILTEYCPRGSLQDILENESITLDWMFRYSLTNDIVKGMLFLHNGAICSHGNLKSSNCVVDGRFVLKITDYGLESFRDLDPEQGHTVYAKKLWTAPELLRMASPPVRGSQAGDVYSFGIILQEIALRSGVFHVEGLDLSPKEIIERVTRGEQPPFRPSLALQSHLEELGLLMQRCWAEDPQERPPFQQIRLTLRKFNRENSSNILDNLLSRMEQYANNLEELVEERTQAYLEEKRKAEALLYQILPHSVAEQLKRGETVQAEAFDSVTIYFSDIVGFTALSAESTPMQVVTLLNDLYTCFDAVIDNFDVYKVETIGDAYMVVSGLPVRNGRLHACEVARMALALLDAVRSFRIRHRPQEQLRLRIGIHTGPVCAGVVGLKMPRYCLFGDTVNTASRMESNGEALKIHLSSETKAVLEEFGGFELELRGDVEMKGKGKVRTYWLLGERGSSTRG

The assay concerns the target Atrial natriuretic peptide receptor 1 (Homo sapiens) (UniProt P16066). Kind of assay: Natriuretic polypeptide receptor (hNpr1) antagonism - Pilot CMLD screen (AID 1347052).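 Note: HEK293 cells with hNpr1 stimulated by hNppA peptide at 0.1 nM; cGMP level read as GloSensor luciferase luminescence after agonist stimulation.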 As to conditions: HEK293 hNpr1 GloSensor cGMP luminescence, ANP-stimulated; series mostly up to 9.22 µM.
Take `N#CCCCSc1nnnn1-c1cc(C(F)(F)F)cc(C(F)(F)F)c1`: the Potency result was “inactive”. In the case of `CC(=O)OC[C@H]1O[C@H](CC=NO[C@H](C)CN2CCCCc3nc(C)c(C)cc32)C=C[C@@H]1OC(C)=O` it was “inactive”. As for `COC1=C[C@H](C(=O)NCCOC(C)=O)[C@H](C)[C@@H](c2ccccc2)CC1=O`, the Potency result is “inactive”. In the case of `COC1=C[C@H](C(=O)NCCOC(C)=O)[C@@]2(C)Cc3ccccc3[C@@H]2CC1=O` it was “inactive”; in that of `COc1ccc([C@]23Cc4ccccc4[C@H](O2)c2c(c4ccc(OC)cc4oc2=O)O3)cc1`, “inactive”. In the case of `CC(=O)C1=C(C)N(Cc2ccccc2)C(=O)NC1c1ccco1` (stereo unspecified) it was “inactive”; in that of `C=CC[C@@H]1C=C[C@H](ON=C(C)CCN2CCCc3nc(C)c(C)cc32)[C@H](CO)O1`, “inactive”.

For the molecule `COCCN1C(=O)C2=C(C1=O)C1N(C)c3ccccc3[C@@]13C[C@@H](CO)N(S(=O)(=O)c1ccc(OC)cc1)C3=N2` (stereo partly specified), the Potency result is “inactive”.

For `COC(=O)CC=C1c2ccccc2OC[C@@H](OC)[C@H]1C`, the Potency entry is “inactive”. In the case of `CCCC[C@]12Cc3cc(OC)c(OC)cc3[C@H](O1)C1=C(CC3(CCCCC3)OC1=O)O2` it was “inactive”; in that of `COC(=O)CC=C[C@H](C)[C@@H](NC(=O)C(F)(F)F)c1ccccc1Br`, “inactive”. In the case of `CC(C)(C)Nc1oc(-c2ccccc2)nc1-c1ccccc1` it was “inactive”; in that of `CCN1C(=O)N[C@@H](c2cccc(C(F)(F)F)c2)[C@H](C(C)=O)[C@H]1C`, “inactive”; in that of `COCCN1C(=O)NC(CCc2ccccc2)C(C(=O)OC)=C1C` (stereo unspecified), “inactive”. In the case of `C[C@@H]1CC[C@H]2C(=O)O[C@H](COc3ccc(C(C)(C)C)cc3)CN2[C@@H]1c1ccc(Br)cc1` it was “inactive”.

For `COC(=O)C1=C(C(=O)OC)[C@@H]2Nc3ccccc3[C@@]23C[C@@H](C(=O)OC)N(C(=O)Nc2ccc(C(F)(F)F)cc2)C3=N1`, the Potency result is “inactive”. Next, `C=CCN=C1NC(c2cccc(F)c2)C(C(=O)OC)=C(C)N1Cc1ccccc1` (stereo unspecified): “inactive”. In the case of `CC(C)CON=C1C[C@@H](O)[C@@H](O)[C@@H]2[C@H]3C(=O)N(C[C@@H]4CCCO4)C(=O)[C@@H]3CC[C@@H]12`, the Potency entry was “inactive”. Consider `O=C(C=NO)NCCCCNC(=O)C=NO`, for which the Potency result is “inactive”.

Turning to `CC(=O)C1=C(C)N(Cc2ccccc2)C(=O)NC1c1cccc(F)c1` (stereo unspecified), the Potency entry is “inactive”. `COc1ccc(O[C@H]2C=C[C@@H](c3ccccc3)O[C@H]2COC(=O)CCC(C)=NO[C@@H]2O[C@H](COC(C)=O)[C@@H](OC(C)=O)[C@H](OC(C)=O)[C@@H]2OC(C)=O)cc1`: the Potency result was “inactive”. Next, `CC(=O)C1=C(C)N(CC#C[Si](C)(C)C)C(=O)N(C(C)=O)C1c1ccccc1` (stereo unspecified): “inactive”; `COC(=O)c1ccc(CN2C(=O)[C@]3(OCCC=C[C@@H]3C)c3ccccc32)cc1`: “inactive”; `COc1cc(C(CC2=CCCCC2)NC(=O)C(F)(F)F)cc(OC)c1OC` (stereo unspecified): “inactive”.

Take `C[C@H]1Cc2c(-c3ccccc3)nc3c(c2CO1)CN(C(=O)Nc1cccc(C#N)c1)CC3`: the Potency result is “inactive”. For `CCCNC(=O)OC[C@H]1O[C@H](CCON=C(C)CCN2CCCc3nc(C)c(C)cc32)C=C[C@H]1Oc1ccc(OC)cc1`, the Potency result is “inactive”.
